Test results from the supplement of paper PMC6555819.

Key:
Experiment in all cases: PBM binding z-score (relative to random genomic background probes); higher = stronger binding; sequences stand for … in GC…GCGATTGACAGCGTAGAATGAAGG
[1] = test system: RARg:RXRa (NR concentration 270 nM, RXRa partner concentration 90 nM)
How it was run: (§1)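 Regression normalization was applied to scanned fluorescence from custom Agilent 4×180K protein-binding microarrays. Before scanning, arrays were incubated 1 h with ligand-free nuclear receptor dimers, and binding was detected with antibodies against each partner (one per run). Binding z-scores use the random background probes as reference.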

[2] = test system: RARg homodimer (NR concentration 270 nM)
How it was run: as §1

[3] = test system: RXRa DBDmut IVT, anti-RXR (DBD mutation: RXRa K156A/R161A, NR concentration 90 nM)
How it was run: as §1

[4] = test system: RXRa homodimer (NR concentration 180 nM)
How it was run: as §1

[5] = test system: THRa:RXRa (NR concentration 90 nM, RXRa partner concentration 90 nM)
How it was run: as §1

[6] = test system: THRa homodimer (NR concentration 90 nM)
How it was run: as §1

[7] = test system: VDR homodimer (NR concentration 270 nM)
How it was run: as §1

Row | Sequence | PBM binding z-score [1] | PBM binding z-score [2] | PBM binding z-score [3] | PBM binding z-score [4] | PBM binding z-score [5] | PBM binding z-score [6] | PBM binding z-score [7]
1 | AGAATGAGGTCATTAAGATCAGGGAATTGCGGTC | 5.83 | 5.03 | 4.81 | 6.72 | 4.38 | 3.69 | 4.67
2 | CCGACTGGGGCAAGGTCACCATAACGCACAGCCA | 4.32 | 4.45 | 0.549 | 4.37 | 3.66 | 2.7 | 2.02
3 | ACTCGGATGACAAAGGTCAGAGCTACGCCAGTGA | 4.9 | 4.66 | 0.624 | 4.83 | 2.54 | 0.0278 | 1.1
4 | CCTACTGGGCCATTCAGAGGTCAATGATCATATG | 4.55 | 3.43 | 0.406 | 3.05 | 2.97 | 1.32 | 1.44
5 | CGAACTAGGTCGAGGACAGTGAATCTCCGCACGC | 0.749 | 1.36 | 0.54 | 0.381 | 2.11 | 1.45 | 0.0594
6 | TCGCCTAGGTCATGGGCCAGTATACCACGCGAAC | 4.24 | 4.78 | 1.21 | 3.7 | 3.15 | 1.58 | 0.535
7 | ATATGTAGTTTATCGGGTCATTCAGTTTGCGCAT | 2.41 | 1.85 | 2.32 | 2.61 | 3.42 | 3.09 | 4.13
8 | AAAACAGGGTCATCGTAGGCCAGAGTACGCACAG | 6 | 5.11 | 3.74 | 7.23 | 4.81 | 1.58 | 4.06
9 | TCTGCTAGGTCAACGTTGGTCAGCTAATCTGCTA | 3.78 | 4.83 | 1.06 | 2.32 | 3.21 | 0.755 | -0.37
10 | CCTTACGGGTCACTGACAGGTTATAGCGTTTGGA | 5.75 | 4.55 | 1.73 | 5.06 | 2.76 | 0.417 | 1.2
11 | TCTCGGAGGAAACGAAAGGTCAGAGCTCGACATC | 4.03 | 3.59 | 0.822 | 4.07 | 2.59 | 0.0929 | 0.612
12 | TCTTGTAGATCAATAGAAGTTAAGAAAGTGCGCT | 0.119 | 0.155 | 1.24 | 0.537 | 0.00398 | -0.786 | 0.102
13 | CCTACTGGGCCGTTCAGAGGTCATTGATCATATG | 3.7 | 2.47 | 0.516 | 3.46 | 2.86 | 1.42 | 2.97
14 | TACCCTAGGTCATTGGGCCAGTATAGTACGCATC | 4.13 | 4.3 | 1.87 | 3.19 | 3.08 | 1.37 | 1.77
15 | CGAACGAGGTCAAAGGACAGTGAAAGGCGACGTA | 6.46 | 6.17 | 4.61 | 6.91 | 3.88 | 1.79 | 3.52
16 | CGTCCAAGGTCAAGGTCAATGAAAGAGACTCGAA | 7 | 7.87 | 3.91 | 6.52 | 4.35 | 3.41 | 3.28

Row | Sequence | PBM binding z-score [1] | PBM binding z-score [2] | PBM binding z-score [3] | PBM binding z-score [4] | PBM binding z-score [5] | PBM binding z-score [6] | PBM binding z-score [7]
17 | ATATGTAGGTTAGCTGGGGTCCTTCAGACTAGGC | 0.698 | 0.529 | 0.183 | 0.692 | 3.45 | 0.268 | 0.249
18 | CTATGTAGGTTACGGGGGTCATTCAGTTTGAAAG | 5.91 | 4.59 | 2.61 | 6.14 | 4.12 | 2.03 | 5.93
19 | CAGCATAGGTCAGGGCCAGTATAGGAGGAACGTT | 3.97 | 4.39 | 0.209 | 3.33 | 1.65 | -0.231 | -0.0525
20 | GCTGCTAGGTCAACTGATGGCCAGCTAAAGCTCG | 4.59 | 5.33 | 1.01 | 2.75 | 2.89 | 0.674 | -0.329
21 | AGAATGGGGTTATACGTAGATCAGGGAAGAAAGT | 2.66 | 0.984 | 2.16 | 4.17 | 2.8 | 1.53 | 1.86
22 | CGAACTAGGTCGCCAGGACAGTGAAGAGGTTGGA | 0.757 | 1.27 | 0.47 | 0.761 | 1.68 | 0.578 | -0.15
23 | CCTTACGGGTCACTCCAGGTTATATCATCGGAGT | 4.35 | 4.43 | 1.46 | 4.17 | 5.19 | 0.814 | 1.49
24 | ATCGAAAGGTCCAAGGTGAGTATACCCACCCGAA | 0.919 | 1.08 | 0.0908 | 0.853 | 1.35 | 0.653 | 0.214
25 | TATTCAGGGTCAAAGGCCAGAGTACGAATGTCGA | 6.24 | 5.27 | 3.3 | 7.75 | 3.83 | 1.25 | 3.62
26 | ACTTACGGCTCAACGAGGTTATAGCACGCGTATA | 0.411 | 0.49 | 0.343 | 0.9 | 1.33 | 0.562 | 0.756
27 | CGTCAAAGATCAAGGTAACGTAACAGAAAGCAGC | 0.224 | 0.612 | -0.147 | 0.691 | 1.33 | 0.524 | -0.275
28 | AGAATGAGGTTAAACGTAGATCAGGGAAGAAAGT | 2.9 | 1.54 | 2.08 | 3.22 | 2.55 | 0.549 | 1.04
29 | TAGCCTAGGGCATTCAGGGGCCAGTATAGAAAGC | 1.99 | 1.1 | -0.766 | 0.0553 | 1.2 | -0.586 | -0.169
30 | CCAACTGGGCCAAAAAGGTCATTGATGCCGATAA | 4.71 | 4.35 | 0.992 | 5.08 | 3.11 | 0.427 | 2.62
31 | CCTTACGGGTCACGAGGTTGTAGCACGACGAGCG | 5.67 | 5.42 | 2.05 | 6.5 | 3.19 | 0.351 | 1.99
32 | CCTTACGGGTAACGAGGTTATAGCACGACGAGCG | 1.01 | 0.837 | -0.598 | 1.43 | 1.35 | 0.247 | 0.527
